Source: PubChem
hcDAF12 agonist = activates DAF-12 receptor from parasite H. contortus | hit rate 1.4% among 370,000 | HEK293 hcDAF-12 lit1-tk-luc reporter, luminescence; 0% DMSO, 100% Δ7-dafachronic acid | AID 652067 | activation, % at 6.8 µM;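 active = activation above the mean of all tested compounds plus 3 SD, cut at about 5.5% in these data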;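 also: 100% = response to 3 µM Δ7-dafachronic acid high control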
DAX1 inh-1 = NR0B1 (DAX1) inhibition. P51843. HEK293 Gal4-DAX1 luciferase reporter, luminescence. hit rate 0.99% among 340,000. inhibition, % at 6.75 µM. AID 504766;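 active = inhibition above the mean over all tested compounds plus 3 SD, cut at about 4.2% in these data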;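 also: 0% = DAX1-transfected cells with DMSO and 100% = empty-vector control cells with DMSO; inhibition shows as a rise in luminescence from relieved DAX1 repression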
Target sequence (P51843 207-470 limits assumed): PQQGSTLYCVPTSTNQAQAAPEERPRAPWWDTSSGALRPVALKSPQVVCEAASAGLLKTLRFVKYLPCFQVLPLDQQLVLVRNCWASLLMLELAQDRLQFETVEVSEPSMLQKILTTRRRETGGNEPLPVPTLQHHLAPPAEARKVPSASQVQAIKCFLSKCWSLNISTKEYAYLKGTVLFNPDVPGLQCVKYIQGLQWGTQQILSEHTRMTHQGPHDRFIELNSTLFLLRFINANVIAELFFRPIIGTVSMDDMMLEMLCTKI
ssDAF-12 act = S. stercoralis DAF-12 activation, primary screen; HEK293 ssDAF-12/GRIP1 lit1-tk-luc reporter, luminescence; % of 3 µM dafachronic acid response; activation, % at 6.8 µM; hit rate 1% among 370,000; AID 652126;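 active = activation above the mean over all tested compounds plus 3 SD, cut at about 0.9% in these data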;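 also: 0% = DMSO-only wells and 100% = 3 µM delta7-dafachronic acid wells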
DAX1 inh-2 = DAX1 (NR0B1) inhibition, primary screen; HEK293T StAR-luciferase reporter, SF-1/DAX-1 repression relief; inhibition, % at 6.8 µM; hit rate 1.1% among 370,000; AID 652010;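 active = inhibition above the mean over all tested compounds plus 3 SD, cut at about 3.6% in these data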;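 also: 0% = DAX-1 cells with DMSO and 100% = cells lacking DAX-1 with DMSO; higher inhibition means more luminescence from relief of DAX-1 repression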
Rev-erbA mod = Rev-erb alpha (human) modulation. P20393. Rev-erbα–FITC-DNA binding, fluorescence polarization, 90 min. activity, % at 10 µM. hit rate 0.79% among 370,000. AID 1259318;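 active = activity above about 14%, limit read from the data; passing the limit was not always enough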;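 also: 0% = DMSO wells with 35 nM protein and 100% = DMSO wells with 750 nM protein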
hgDAF-12 ag = activates the H. glycines DAF-12 receptor ligand-binding domain | HEK293 GAL4-hgDAF12 UAS-luciferase reporter, agonist luminescence; normalized to butyrate control | activation, % at 6.8 µM | hit rate 1.8% among 370,000 | AID 687014;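 active = activation above a cutoff set at the mean of all screened compounds plus 3 SD, cut at about 10% in these data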;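 also: 0% = DMSO wells and 100% = sodium butyrate wells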
NR1D1 mod conf = Rev-erb alpha (human) modulation, hit confirmation. shares compounds with Rev-erbA mod. Rev-erb alpha FITC-DNA binding, fluorescence polarization, 90 min. activation, % at 25 µM. hit rate 61% among 3,000;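 active = activation at or above a set limit, or at least 3 SD above the negative control mean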;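 also: 0% = 35 nM protein with DMSO and 100% = 750 nM protein high control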
RORg DNA counter = affects RORgamma DNA binding in a Rev-erb alpha counter-screen | shares compounds with Rev-erbA mod | purified RORgamma protein-FITC-DNA binding, fluorescence polarization | IC50, µM | hit rate 8% among 910 | AID 1259320;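 active = Compounds whose fitted half-maximal concentration for disrupting protein-DNA binding is below 10 micromolar; the record names Rev-erb in its text, so the target is in doubt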
An asterisk follows results filed as active. Hits are enriched below; roughly 4.8% of the tested compounds scored in any of these assays.

Screening N#Cc1ccc(C23CC4(C2)[C@H](CN(Cc2cccnc2)[C@@H]4c2ccccc2)C3c2ccccc2)cc1 (stereo partly drawn) returned hcDAF12 agonist -3, DAX1 inh-1 0, ssDAF-12 act -2, DAX1 inh-2 -1, Rev-erbA mod 23*, hgDAF-12 ag -2 and NR1D1 mod conf 29*.
Screening O=C(NCCOc1ccccc1)c1ccc2c(c1)S(=O)(=O)c1cc(Cl)ccc1C2=O returned hcDAF12 agonist 1, DAX1 inh-1 0, ssDAF-12 act -1, DAX1 inh-2 0, Rev-erbA mod 23*, hgDAF-12 ag 4 and NR1D1 mod conf 15.
`Cn1nc(-c2ccccc2)cc1NC(=O)c1ccccc1` gave hcDAF12 agonist 0, DAX1 inh-1 0, ssDAF-12 act -1, DAX1 inh-2 0, Rev-erbA mod 41*, hgDAF-12 ag 3 and NR1D1 mod conf 2.
For CCOC(=O)CSc1nc(C2CC2)cc(-c2ccc(F)cc2)c1C#N the results were hcDAF12 agonist 0, DAX1 inh-1 0, ssDAF-12 act -1, DAX1 inh-2 -1 and hgDAF-12 ag 0.
For C=C1C[C@@]23CCC4[C@@](C)(CCC[C@@]4(C)C(=O)O)C2CC[C@]1(O)C3 (stereo partly drawn) the results were hcDAF12 agonist -1, DAX1 inh-1 -1, ssDAF-12 act -1, DAX1 inh-2 0, Rev-erbA mod 13*, hgDAF-12 ag 0 and NR1D1 mod conf 4.
`CCCC(=O)N=c1sc2c(OC)ccc(OC)c2n1C` gave hcDAF12 agonist -1, DAX1 inh-1 2, ssDAF-12 act -1, DAX1 inh-2 0, Rev-erbA mod 40*, hgDAF-12 ag 1 and NR1D1 mod conf 17.
For N#Cc1c(-c2ccccc2)cc(-c2ccccc2)nc1SCc1nnc(-c2ccccc2)o1 the results were hcDAF12 agonist 1, DAX1 inh-1 1, ssDAF-12 act -1, DAX1 inh-2 0, Rev-erbA mod 50*, hgDAF-12 ag -1 and NR1D1 mod conf 24*.
CC(Cc1ccccn1)NC(=O)c1ccc(OC2CCN(CCc3ccccc3)CC2)cc1 (stereo not drawn) was read as hcDAF12 agonist 0, DAX1 inh-1 0, ssDAF-12 act -1, DAX1 inh-2 -2, Rev-erbA mod 0 and hgDAF-12 ag 2.
CC(C)CN1C(=O)N2CCc3ccccc3C2CS1(=O)=O (stereo not drawn) was read as hcDAF12 agonist 0, ssDAF-12 act -1, DAX1 inh-2 1, Rev-erbA mod -2 and hgDAF-12 ag 3.
COc1ccc(-c2cc(C(=O)Nc3cc(C)on3)no2)cc1OC was read as hcDAF12 agonist 0, DAX1 inh-1 -2, ssDAF-12 act -2, DAX1 inh-2 0, Rev-erbA mod 36*, hgDAF-12 ag -3 and NR1D1 mod conf 29*.
Screening CC(C)Cn1c(N)c(C(=O)COC(=O)c2cc(C(F)(F)F)nc3c(C(F)(F)F)cccc23)c(=O)n(C)c1=O returned hcDAF12 agonist -1, ssDAF-12 act -1, DAX1 inh-2 0, Rev-erbA mod 46*, hgDAF-12 ag 0 and NR1D1 mod conf 21*.
Screening Cc1cc2c(s1)c1cnn(Cc3c(Cl)ccc(C)c3F)c(=O)c1n2C returned hcDAF12 agonist -2, ssDAF-12 act -1, Rev-erbA mod 233*, hgDAF-12 ag -4, NR1D1 mod conf 81* and RORg DNA counter >40.
Screening COc1cccc(Cn2ncc3c4sc(S(C)=O)cc4n(C)c3c2=O)c1 (stereo not drawn) returned hcDAF12 agonist -4, ssDAF-12 act -2, Rev-erbA mod 5 and hgDAF-12 ag 0.
Screening COc1cc(C(=O)NCc2ccc(-c3nc4ccccc4o3)cc2)cc(OC)c1OC returned hcDAF12 agonist 3, DAX1 inh-1 -1, ssDAF-12 act -1, DAX1 inh-2 1, Rev-erbA mod 26*, hgDAF-12 ag 0 and NR1D1 mod conf 11.
COc1ccccc1C(=O)COC(=O)c1ccccc1O was read as hcDAF12 agonist 5, DAX1 inh-1 0, ssDAF-12 act 1, DAX1 inh-2 0, Rev-erbA mod 1 and hgDAF-12 ag 5.
`CCC(=O)Nc1cccc(-c2cc3ccccc3oc2=O)c1` gave hcDAF12 agonist -3, DAX1 inh-1 1, ssDAF-12 act -2, DAX1 inh-2 0, Rev-erbA mod 4 and hgDAF-12 ag 0.
For CC(C)Cc1ccc(-c2cc3nc(NCCc4ccc(S(N)(=O)=O)cc4)ccn3n2)cc1 the results were hcDAF12 agonist 2, ssDAF-12 act 0, DAX1 inh-2 3, Rev-erbA mod 35*, hgDAF-12 ag 6 and NR1D1 mod conf 24*.
Screening CNc1ccc2c3c(cccc13)C(=O)N(C)C2=O returned hcDAF12 agonist -3, DAX1 inh-1 1, ssDAF-12 act -1, DAX1 inh-2 0, Rev-erbA mod 382*, hgDAF-12 ag 3, NR1D1 mod conf 339* and RORg DNA counter >40.
CCOC(=O)c1ccc(CNC(=O)CSc2nc(NC(=O)c3ccccc3)c3c(C)c(C)oc3n2)cc1 was read as hcDAF12 agonist 0, DAX1 inh-1 1, ssDAF-12 act 0, DAX1 inh-2 -1, Rev-erbA mod 27*, hgDAF-12 ag 1, NR1D1 mod conf 37* and RORg DNA counter >40.
O=C(OCCN1C(=O)c2cccc3c(N4CCOCC4)ccc(c23)C1=O)c1ccccc1Cl was read as hcDAF12 agonist -7, DAX1 inh-1 -1, ssDAF-12 act -3, DAX1 inh-2 -4, Rev-erbA mod 40*, hgDAF-12 ag -9, NR1D1 mod conf 56* and RORg DNA counter >40.
Screening CCC(C)NC(=O)Cc1c(OC)ccc2cc(Br)ccc12 (stereo not drawn) returned hcDAF12 agonist -1, DAX1 inh-1 2, ssDAF-12 act -1, DAX1 inh-2 0, Rev-erbA mod 23*, hgDAF-12 ag 1, NR1D1 mod conf 40* and RORg DNA counter >40.
Screening Cc1nnc(N2C(=O)C(O)=C(C(=O)c3ccco3)C2c2ccc(F)cc2)s1 (stereo not drawn) returned hcDAF12 agonist -1, DAX1 inh-1 0, ssDAF-12 act -1, DAX1 inh-2 -1, Rev-erbA mod 0 and hgDAF-12 ag 2.
